PubChem BioAssay AID571 (The Scripps Research Institute Molecular Screening Center, 2007)
The whole screen tested about 65,000 compounds, of which about 640 (0.98%) were called active.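 How the source made its calls: active means inhibition above a set limit, the mean inhibition across every tested compound plus 3 SD (cut at about 29% in these data); inactive means the rest.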 The list comes from a sample in which actives are over-represented; it also holds similar structures and randomly drawn compounds.

Target: 5-hydroxytryptamine receptor 1E (Homo sapiens) (UniProt P28566)
Sequence (P28566 whole entry, looked up): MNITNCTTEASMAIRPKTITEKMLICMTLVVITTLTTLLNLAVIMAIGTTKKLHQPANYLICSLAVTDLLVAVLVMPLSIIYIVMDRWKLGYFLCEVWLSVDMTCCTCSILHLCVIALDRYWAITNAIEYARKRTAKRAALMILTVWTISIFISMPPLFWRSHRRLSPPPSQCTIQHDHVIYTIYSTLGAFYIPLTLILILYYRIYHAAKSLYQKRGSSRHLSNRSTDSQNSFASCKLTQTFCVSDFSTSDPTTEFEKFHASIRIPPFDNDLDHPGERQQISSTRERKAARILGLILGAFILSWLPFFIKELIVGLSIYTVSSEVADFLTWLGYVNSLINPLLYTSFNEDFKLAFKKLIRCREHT
Assay: blockade of human serotonin 5HT1E receptor – cell-based, HTS, primary screen (AID 571);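 further: signal is the 460 over 535 nm emission ratio of beta-lactamase substrate; 0% = agonist plus DMSO wells and 100% = wells without agonist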
Settings: CHO 5-HT1E Ga15 NFAT-bla reporter, FRET, antagonist; at 6 µM; active compounds read high

inhibition, active:
COC(=O)Nc1nc2ccc(Sc3ccccc3)cc2[nH]1 65.7%, Fc1ccc2[nH]c3c(N4CCSCC4)ncnc3c2c1 54.9%, CC[C@]1(O)CC2CN(CCc3c([nH]c4ccccc34)[C@@](C(=O)OC)(c3cc4c(cc3OC)N(C=O)[C@H]3[C@@](O)(C(=O)OC)[C@H](OC(C)=O)[C@]5(CC)C=CCN6CC[C@]43[C@@H]65)C2)C1 (some centres not stated) 71.9%, COc1cccc(C(=O)Nc2c3c(nn2-c2cccc(C)c2C)CS(=O)(=O)C3)c1OC 29.9%, CC1(C)Cc2c(C#N)c(SCc3nc4ccccc4[nH]3)nc(N3CCOCC3)c2CO1 28.9%, Cc1ccc(-n2nc(-c3ccco3)cc2C(=O)NCc2cccnc2)cc1 30.4%, Cn1nc(-c2ccc(N3CCOCC3)c(NC(=O)c3ccccc3)c2)c2ccccc2c1=O 29.7%, COc1ccc(Nc2cc(C)nc(-n3nc(C)cc3C)n2)cc1 49%, Cn1c(C(=O)NCCCN2CCN(c3cccc(Cl)c3)CC2)cc2c(=O)n(C)c3ccccc3c21 28.9%, CCCCCCC(=O)N(O)C1CC(=O)N(c2ccccc2)C1=O (configuration not stated) 29%

inhibition, inactive:
O=C(CSc1nnc(-c2cccnc2)n1Cc1ccco1)c1ccc(Cl)cc1 11%, COc1ccc2c(c1OC)C(=O)N(c1ncn[nH]1)C2 -0.04%, COc1cc(NS(=O)(=O)c2ccccc2)ccc1-n1nc(C)cc1C -6.22%, O=C(Nn1cc(C(=O)N2CCN(c3ccccc3F)CC2)c2ccccc2c1=O)c1cnccn1 3.04%, O=C(CSc1nnc(-c2c[nH]c3ccccc23)n1-c1ccc(F)cc1)NCc1ccco1 6.88%, Cc1cccc(CSc2nnc(Cn3c(=O)sc4ccccc43)n2C)c1 -7.45%, Cc1cccc(-n2c(O)c(C=Nc3ccccc3N)c(=O)[nH]c2=O)c1 -5.35%, CCN(CC)C(=O)N1CCN(C(=O)c2ccc(C)cn2)CC1 -13.6%, COC(=O)c1ccc(NCC(=O)c2ccccc2)cc1 -2.89%, Cc1nc2sc(C(c3ccco3)N3CCC4(CC3)OCCO4)c(O)n2n1 (configuration not stated) -11.1%, CCC(C)(C)n1nnnc1C(c1cccs1)N1CCN(c2nc3ccccc3s2)CC1 (configuration not stated) 3.71%, COCCOC(=O)C1=C(C)NC(=O)CC1c1cc2c(cc1Br)OCO2 (configuration not stated) -1.17%, O=C1CCCN1CCCNc1ncnc2c1[nH]c1ccccc12 4.24%, COc1ccc(CSc2nc(N3CCOCC3)c3c(c2C#N)CC(C)(C)OC3)cc1 -10.9%, Cc1ccc(-n2ncc3c(=O)[nH]cnc32)c(C)c1 13%, C=CCSc1nnc(Cn2c(=O)sc3ccccc32)n1C 1.57%, NC(=O)C1(N2CCCCC2)CCN(C(=O)c2ccc(C#Cc3ccccc3)o2)CC1 2.52%, Cc1cc(NCc2ccco2)n2c(nc3ccccc32)c1C#N 11.1%, CCCn1c(C(O)c2ccc(OCC)cc2)nc2ccccc21 (configuration not stated) -10.8%, O=C(O)C1CC=C(Cl)CC1C(=O)NCc1ccccc1 (configuration not stated) -3%, Nc1nonc1-c1nc2ccccc2n1CCC(=O)O 7.28%, COc1ccc(NC(=O)c2c(SC)nsc2SC)cc1 3.42%, CCn1c2c(c3ccc(OC)cc31)CCCC2=O 4.52%, COc1cccc(NC(=O)Cn2cnc3sc(C)c(S(=O)(=O)N4CCN(C)CC4)c3c2=O)c1 -6.2%, COC(=O)c1c(NC(=O)CSc2nc3c(c(=O)n(C)c(=O)n3C)n2C(C)C)sc(C)c1C -1.61%, CCSC(C)CC1C/C(=N/O)c2c(C)noc2C1 (configuration not stated) 21.4%, C[N+](C)(C)CCOP(=O)([O-])OC[C@H](O)CO -4.74%, CCn1c(SCC(=O)c2ccc(Cl)s2)nnc1-c1cccs1 3.04%, CCc1nc(N2CCN(c3nc(C)cc(C)n3)CC2)c2oc3ccccc3c2n1 4.92%, Oc1c(C(c2cccs2)N2CCN(c3ccc(F)cc3)CC2)sc2ncnn12 (configuration not stated) -14%, COc1ccc2[nH]c3c(=O)n(Cc4ccco4)cnc3c2c1 9.2%, O=C(Nc1ccccc1N1CCCCC1)c1cccc(F)c1 -0.39%, COc1ccc(C)cc1S(=O)(=O)NC1CCCCC1 -3.9%, CCOC(=O)N1CCC(NC(=O)CN2C(=O)COc3ccc(C(C)(C)C)cc32)CC1 -7.21%, CN1CCCC(OC(=O)COc2ccc(Br)cc2)C1 (configuration not stated) -15.4%, CC12C(=O)N(n3cnnc3)C(=O)C1C1C=CC2C1 (configuration not stated) 8.42%, Cc1ccc(-c2c3c(=O)n(C)c(=O)n(C)c3cn2-c2ccccc2O)cc1 4.09%, Cc1cc(Nc2cccc(F)c2)n2ncnc2n1 -1.52%, COc1ccccc1N1CCN(Cc2nnnn2CCc2ccccc2)CC1 -0.82%, Cc1nnc(SCC(=O)NCc2cccs2)[nH]c1=O 2.95%, CCOC(=O)c1c(C)oc2ccc(OCC(=O)N(CC)CC)cc12 -6.18%, CCN1CCCC1CNc1ncnc2c1[nH]c1ccc(F)cc12 (configuration not stated) -8.46%, CCCCOC(=O)c1ccc(N2C(=O)CC(N3CCN(C/C=C/c4ccccc4)CC3)C2=O)cc1 (configuration not stated) -8.79%, CC(C)(C)C(=O)CCN1C(=O)C2(OCCO2)c2ccccc21 -0.27%, NC(=O)CSc1oc(-c2cccs2)nc1S(=O)(=O)c1ccccc1 1.39%, CCOC(=O)c1ccc(-c2ccc(C(=O)Nc3cccnc3)o2)cc1 10.9%, CCCCOc1ccc(C(C)(O)CCN2CCOCC2)cc1 (configuration not stated) 2.45%, CCN1CCN(C(=O)c2ccccc2N(C)S(=O)(=O)c2ccc(C)cc2)CC1 -11.1%, CCOc1cc(-c2noc(CCC(=O)N3CCOCC3)n2)ccc1OC 8.36%, CC(C)C[C@H](NC(=O)NCCc1ccc(Cl)cc1)C(=O)O 0.25%, COC(=O)CNS(=O)(=O)c1ccc(Cc2ccc(S(=O)(=O)NCC(=O)OC)cc2)cc1 3.6%, COCC(C)n1c(SCc2ccc(C(=O)OC)o2)nc2ccccc2c1=O (configuration not stated) 24.9%
